ATXN2 expr inh: Primary qHTS for Inhibitors of ATXN expression; HEK-293 ATXN2-luciferase reporter, luminescence, 24 h; Potency, µM (titrated, usually from 57 µM), usual class: inhibitors; actives 0.72% (n = 360,000); also: nearly all actives have a fitted effect of over 55% in size
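qHTS (up to 57 uM final) was run with 24 h compound exposure of reporter cells at 37 °C. Each well was multiplexed: SteadyGlo luminescence measured ATXN2-luciferase expression after a fluorogenic Gly-Phe-AFC viability readout (25 uM final).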
ATXN viability: Viability Counterscreen for Primary qHTS for Inhibitors of ATXN expression; AID 651635, 2014; actives 0.49% (n = 400,000); Potency, µM (top dose mostly 56.7 µM), hits mostly cytotoxic; S2 cells (HEK-293 line with an ATXN2-luciferase reporter) viability, CellTiter-Fluor protease fluorescence, 24 h; also: nearly all actives have a fitted effect of over 40% in size
A549 viability: Nrf2 qHTS screen for inhibitors: counterscreen for cytotoxicity; Potency, µM (highest dose often 46 µM), usual class: inhibitors; A549 ARE-Fluc cells, CellTiter-Fluor viability, 18-24 h; actives 0.16% (n = 390,000)
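A549 ARE_Fluc cells in 5% FBS OPTI-MEM were exposed to compounds in concentration-response for 18-24 h at 37 deg C. Viability was read by CellTiter-Fluor fluorescence (Ex 405/Em 525) after 30 min, before the luciferase read.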
Nrf2 block: Nrf2 qHTS screen for inhibitors. Potency, µM (highest dose often 46 µM), actives largely listed as inhibitors. A549 ARE-Fluc reporter, luciferase luminescence, 18-24 h. actives 2.1% (n = 360,000). AID 504444, 2011; also: nearly all actives have a fitted effect of over 60% in size
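Two sequential reads on A549 ARE_Fluc cells exposed to compound for 18-24 h: a CellTiter-Fluor fluorescence read for viability, then a luciferase luminescence read for Nrf2/ARE activity.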
Nrf2 ARE act: qHTS of Nrf2 Activators; AREc32 ARE-luciferase reporter (MCF7-derived line), luminescence, 24 h; Potency, µM (highest dose often 46.1 µM), actives largely listed as activators; actives 0.31% (n = 410,000); AID 624171, 2012; also: nearly all actives have a fitted effect of over 65% in size
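Nrf2 activation is followed as ARE-luciferase induction in the AREc32 line after one day of compound treatment; luminescence is read with Steady-Glo.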
Numbers stand for hits; n = inactive; u = inconclusive; x = no result shown. An excerpt weighted towards active compounds, which were near 2.9% of everything screened. Calls follow the shape of the dose curve; as a rule, active = well fitted curve in the direction sought with a large enough effect; inconclusive = small, poorly fitted or top-dose-only effect, or another doubt; inactive = no such curve, though single readings can be large; an effect the other way counts as inactive or inconclusive.

SMILES	ATXN2 expr inh	ATXN viability	A549 viability	Nrf2 block	Nrf2 ARE act
COc1ccc(OC)c(-c2nnc3ccc(-c4ccc(OC)c(O[C@@H]5CCOC5)c4)nn23)c1	27.3µM	x	x	x	x
CCN(c1ccccc1)S(=O)(=O)c1cc(C(=O)OCC(=O)c2c(N)n(C)c(=O)n(C)c2=O)ccc1C	u	n	u	18.4µM	n
Cc1ccc(C)c(CSC2=NC(C)(C)Nc3ccccc32)c1	x	x	n	n	n
C[C@H](CO)N1C[C@H](C)[C@@H](CN(C)C(=O)NC2CCCCC2)Oc2c(NC(=O)CCC(F)(F)F)cccc2C1=O	n	n	n	n	n
C=CCN1C(=O)N(CC=C)c2cccc3cccc1c23	n	n	n	n	n
COc1ccc(-c2ccc3ncnc(NCC4CCCO4)c3c2)cc1OC (configuration not stated)	x	x	n	u	x
CN(CC(=O)NCCc1ccc(S(N)(=O)=O)cc1)Cc1c(F)cccc1Cl	n	n	n	n	n
CCCCCCCCCCCCCCCC(=O)OC[C@@H](NC(=O)C(Cl)Cl)[C@H](O)c1ccc([N+](=O)[O-])cc1	n	n	x	x	x
Clc1cccc(Nc2nc(-c3ccncc3)nc3ccccc23)c1	u	u	n	u	n
O=C1CCc2cc(S(=O)(=O)Nc3ccc4ncccc4c3)ccc2N1	x	x	n	n	x
COc1ccccc1C(=O)N[C@@H]1c2ccccc2C2(CCN(C(=O)c3ccnn3C)CC2)[C@H]1OC	x	n	x	x	x
COc1ccc(CN(C)C[C@@H]2OCCCC[C@H](C)Oc3ccc(NC(=O)Nc4ccc(F)cc4)cc3C(=O)N([C@H](C)CO)C[C@H]2C)cc1	u	18µM	x	x	n
CCc1ccc(OCC(=O)Nc2c(C(=O)c3ccc(Br)cc3)oc3ccccc23)cc1	x	x	n	n	n
COCCn1c(=NC(=O)c2cc(Cl)sc2Cl)sc2cc(S(N)(=O)=O)ccc21	n	n	n	n	u
CC(=O)c1c(C)[nH]c(C(=O)Nc2cccc(C(F)(F)F)c2)c1C	n	n	u	20.6µM	n
O=C(Nc1ccc(Cl)cc1)C1CCN(S(=O)(=O)c2ccc(Br)s2)CC1	n	u	n	23µM	n
CCn1cc(C(=O)N2CCN(c3cccc(Cl)c3)CC2)c(=O)c2cc(S(=O)(=O)N3CCC(C)CC3)ccc21	u	u	n	21µM	n
COCC1CCCN(Cc2ccc3c(c2)CN(C(=O)c2ccc(-c4ccc(C)o4)cc2)CCO3)C1 (configuration not stated)	x	n	x	x	x
Nc1ncc(-c2ccccc2)n1CC1CCCO1 (configuration not stated)	n	n	x	16µM	n
NC(N)=N/N=C/c1ccc(OCc2ccccc2Cl)cc1	14.1µM	28.2µM	u	n	n
CC(Oc1ccccc1)C(=O)NCC1Cc2cc(F)cc(-c3ccccn3)c2O1 (configuration not stated)	x	n	x	x	x

Screening data deposited in PubChem by National Center for Advancing Translational Sciences (NCATS).
